Assay results taken from PubChem BioAssay (NCATS).
Inconclusive results are not listed. Calls of active or inactive are those of the source. Calls come from the whole dose curve; as a rule, active = well fitted curve in the direction sought with a large enough effect; inconclusive = small, poorly fitted or top-dose-only effect, or another doubt; inactive = no such curve, though single readings can be large; an effect the other way counts as inactive or inconclusive.

Columns and labels:
[1] = qHTS of pediatric cancer cell lines to identify multiple opportunities for drug repurposing: Primary screen for TC32 cells (AID 1347089); note: nearly all actives have a fitted effect of over 60% in size
Procedure, shortened: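 Luminescent ATP read-out (CellTiter-Glo) of metabolically active TC32 cells after 48 h exposure. Concentration-response curves came from 11-point (MIPE, 0.78 nM–46 µM) or 8-point (NPC, 0.59 nM–46 µM) primary titrations; follow-up used 11 points.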

[2] = qHTS of pediatric cancer cell lines to identify multiple opportunities for drug repurposing: Primary screen for DAOY cells (AID 1347090); note: nearly all actives have a fitted effect of over 55% in size
Procedure, shortened: (§1)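 Eight- or eleven-point concentration series, 48 h treatment at 37 degrees C in growth media; readout CellTiter-Glo luminescence. Potency and efficacy were taken from the concentration-response curves.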

[3] = qHTS of pediatric cancer cell lines to identify multiple opportunities for drug repurposing: Primary screen for SJ-GBM2 cells (AID 1347091)
Procedure, shortened: as §1

[4] = qHTS of pediatric cancer cell lines to identify multiple opportunities for drug repurposing: Primary screen for BT-37 cells (AID 1347094)
Procedure, shortened: (§2)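 Following a 5-hour attachment period, cells at 500-1,000/well received compounds and were cultured for 48 hours. CellTiter-Glo was added and luminescence read to estimate viable, metabolically active cells.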

[5] = qHTS of pediatric cancer cell lines to identify multiple opportunities for drug repurposing: Primary screen for NB-EBc1 cells (AID 1347095)
Procedure, shortened: as §2

[6] = qHTS of pediatric cancer cell lines to identify multiple opportunities for drug repurposing: Primary screen for U-2 OS cells (AID 1347096); note: nearly all actives have a fitted effect of over 50% in size
Procedure, shortened: (§3)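 Cells (500-1,000/well) in growth media were settled 5 h at 37 degrees C, then given compounds for 48 h. Viability was read as CellTiter-Glo luminescence. Primary runs used MIPE at 11 points (0.78 nM-46 µM) and NPC at 8 points (0.59 nM-46 µM); follow-ups used 11 points.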

[7] = qHTS of pediatric cancer cell lines to identify multiple opportunities for drug repurposing: Primary screen for Saos-2 cells (AID 1347097); note: nearly all actives have a fitted effect of over 40% in size
Procedure, shortened: as §2

[8] = qHTS of pediatric cancer cell lines to identify multiple opportunities for drug repurposing: Primary screen for LAN-5 cells (AID 1347100)
Procedure, shortened: as §3

[9] = qHTS of pediatric cancer cell lines to identify multiple opportunities for drug repurposing: Primary screen for BT-12 cells (AID 1347101); note: nearly all actives have a fitted effect of over 25% in size
Procedure, shortened: (§4)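 Cells (500-1,000/well) rested 5 h, then received compounds for 48 h; metabolically active cells were measured by CellTiter-Glo luminescence. Final concentrations spanned up to 46 µM (MIPE, 11-point) or 0.59 nM-46 µM (NPC, 8-point) in primary screens, 11-point in follow-ups.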

[10] = qHTS of pediatric cancer cell lines to identify multiple opportunities for drug repurposing: Primary screen for Rh18 cells (AID 1347102); note: nearly all actives have a fitted effect of over 65% in size
Procedure, shortened: as §3

[11] = qHTS of pediatric cancer cell lines to identify multiple opportunities for drug repurposing: Primary screen for RD cells (AID 1347104); note: nearly all actives have a fitted effect of over 55% in size
Procedure, shortened: as §2

[12] = qHTS of pediatric cancer cell lines to identify multiple opportunities for drug repurposing: Primary screen for MG 63 (6-TG R) cells (AID 1347105); note: nearly all actives have a fitted effect of over 50% in size
Procedure, shortened: as §2

[13] = qHTS of pediatric cancer cell lines to identify multiple opportunities for drug repurposing: Primary screen for control Hh wild type fibroblast cells (AID 1347106); note: nearly all actives have a fitted effect of over 55% in size
Procedure, shortened: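 Viability after 48 h compound treatment at 37C, 500-1,000 cells/well, read as ATP luminescence with CellTiter-Glo. Primary screens used 11-point (MIPE, 0.78 nM-46 µM) or 8-point (NPC, 0.59 nM-46 µM) final concentrations; follow-up screens used 11-point dilutions.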

[14] = qHTS of pediatric cancer cell lines to identify multiple opportunities for drug repurposing: Primary screen for SK-N-MC cells (AID 1347093)
Procedure, shortened: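 Metabolically active cells were quantified by ATP-dependent luminescence (CellTiter-Glo, 15 min at room temperature) following 48 h treatment. Cells had been plated at 500-1,000 per well and settled for 5 h beforehand.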

[15] = qHTS of pediatric cancer cell lines to identify multiple opportunities for drug repurposing: Primary screen for SK-N-SH cells (AID 1347098); note: nearly all actives have a fitted effect of over 65% in size
Procedure, shortened: as §4

[16] = qHTS of pediatric cancer cell lines to identify multiple opportunities for drug repurposing: Primary screen for OHS-50 cells (AID 1347103); note: nearly all actives have a fitted effect of over 40% in size
Procedure, shortened: as §4

[17] = qHTS of pediatric cancer cell lines to identify multiple opportunities for drug repurposing: Primary screen for A673 cells (AID 1347092); note: nearly all actives have a fitted effect of over 45% in size
Procedure, shortened: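 Cell viability of A673 measured by CellTiter-Glo ATP luminescence after 48 hours compound exposure. Dilution series spanned 0.78 nM to 46 µM (MIPE, 11-point) or 0.59 nM to 46 µM (NPC, 8-point); bortezomib 2.3 uM positive control.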

[18] = qHTS of pediatric cancer cell lines to identify multiple opportunities for drug repurposing: Primary screen for NB1643 cells (AID 1347099); note: nearly all actives have a fitted effect of over 50% in size
Procedure, shortened: as §2
Potency is the fitted concentration of half-maximal effect.

Compound	Potency [1]	Potency [2]	Potency [3]	Potency [4]	Potency [5]	Potency [6]	Potency [7]	Potency [8]	Potency [9]	Potency [10]	Potency [11]	Potency [12]	Potency [13]	Potency [14]	Potency [15]	Potency [16]	Potency [17]	Potency [18]
O=C(O)[C@H](Cc1c[nH]c2ccccc12)N1C(=O)c2ccccc2C1=O	inactive	inactive	inactive	inactive	inactive	inactive	inactive	inactive	inactive	inactive	inactive	inactive	inactive	–	–	–	–	–
CNC(=O)CN1CCC(Oc2cc3c(Nc4cccc(Cl)c4F)ncnc3cc2OC)CC1	0.93 µM (active)	0.0093 µM (active)	0.001 µM (active)	0.001 µM (active)	0.0066 µM (active)	–	–	0.001 µM (active)	0.0014 µM (active)	–	0.0026 µM (active)	–	inactive	0.0053 µM (active)	0.0607 µM (active)	0.001 µM (active)	–	–
c1nc2nc(Nc3ccc(N4CCOCC4)cc3)nc(NC3CCCCC3)c2[nH]1	4.66 µM (active)	18.7 µM (active)	–	21.7 µM (active)	3.72 µM (active)	inactive	4.69 µM (active)	0.469 µM (active)	21.7 µM (active)	9.35 µM (active)	13.2 µM (active)	11.8 µM (active)	inactive	0.935 µM (active)	4.29 µM (active)	–	4.69 µM (active)	1.66 µM (active)
O=C(C=Cc1cccnc1)NCCCCC1CCN(C(=O)c2ccccc2)CC1	0.0047 µM (active)	inactive	0.0166 µM (active)	–	0.0118 µM (active)	0.118 µM (active)	–	–	–	–	–	–	inactive	–	0.482 µM (active)	–	–	–
CN(c1ncccc1CNc1nc(Nc2ccc3c(c2)CC(=O)N3)ncc1C(F)(F)F)S(C)(=O)=O	13.1 µM (active)	18.7 µM (active)	3.32 µM (active)	9.68 µM (active)	4.69 µM (active)	inactive	–	–	10.9 µM (active)	inactive	10.5 µM (active)	9.35 µM (active)	20.9 µM (active)	2.96 µM (active)	24.1 µM (active)	5.44 µM (active)	–	2.35 µM (active)
COc1ccc2c(OCc3nnc4ccc(-c5ccccc5)nn34)ccnc2c1	inactive	inactive	–	inactive	inactive	inactive	inactive	inactive	inactive	inactive	inactive	inactive	inactive	inactive	inactive	inactive	inactive	inactive
CC1(C)OC2=C(C(=O)c3ccccc3C2=O)[C@H](NCc2ccccc2)[C@H]1O	18.6 µM (active)	5.9 µM (active)	7.43 µM (active)	8.63 µM (active)	2.35 µM (active)	9.35 µM (active)	–	–	13.7 µM (active)	7.43 µM (active)	–	9.35 µM (active)	23.5 µM (active)	–	4.82 µM (active)	4.32 µM (active)	–	4.18 µM (active)
O=C(CCCCCCNC(=O)c1cnc(N(c2ccccc2)c2ccccc2)nc1)NO	18.6 µM (active)	18.7 µM (active)	–	15.3 µM (active)	4.18 µM (active)	inactive	11.8 µM (active)	–	17.2 µM (active)	5.9 µM (active)	–	14.8 µM (active)	inactive	2.96 µM (active)	10.8 µM (active)	6.85 µM (active)	9.35 µM (active)	3.72 µM (active)
Cc1ccc(NC(=O)C2(c3ccc4c(c3)OC(F)(F)O4)CC2)nc1-c1cccc(C(=O)O)c1	0.234 µM (active)	0.469 µM (active)	–	0.0385 µM (active)	0.0662 µM (active)	0.59 µM (active)	0.148 µM (active)	0.0833 µM (active)	0.122 µM (active)	0.833 µM (active)	0.0743 µM (active)	0.148 µM (active)	11.8 µM (active)	0.0469 µM (active)	0.136 µM (active)	–	0.059 µM (active)	0.0332 µM (active)
CC(C)(C)OC(=O)Nc1ccc(-c2cc(C(=O)NCCCCCCC(=O)NO)no2)cc1	9.3 µM (active)	4.69 µM (active)	–	5.44 µM (active)	1.18 µM (active)	4.69 µM (active)	–	1.66 µM (active)	17.2 µM (active)	2.35 µM (active)	5.26 µM (active)	inactive	–	0.833 µM (active)	6.81 µM (active)	–	2.96 µM (active)	1.18 µM (active)
Cc1ccc(CN2CCNCC2)cc1NC(=O)CNc1ccc(F)c(F)c1	inactive	inactive	–	inactive	inactive	inactive	–	inactive	inactive	–	inactive	inactive	–	inactive	19.2 µM (active)	–	inactive	inactive
Cc1cnc(-c2cnc(NCCNc3ccc(C#N)cn3)nc2-c2ccc(Cl)cc2Cl)[nH]1	inactive	14.8 µM (active)	–	inactive	–	inactive	–	inactive	–	–	20.9 µM (active)	–	inactive	0.105 µM (active)	–	inactive	1.87 µM (active)	–
O=C1CCC[C@@H]2[C@H]3CCC[N+]4([O-])CCC[C@@H](CN12)[C@@H]34 (some centres undefined)	inactive	inactive	–	inactive	inactive	inactive	inactive	inactive	inactive	inactive	inactive	inactive	inactive	inactive	inactive	inactive	inactive	inactive
CCn1cc(-c2ccnc3[nH]c(-c4cccc(CN(C)C)c4)cc23)c(-c2ccc(NC(=O)N(C)C)cc2)n1	0.104 µM (active)	5.9 µM (active)	–	19.3 µM (active)	0.469 µM (active)	18.7 µM (active)	3.72 µM (active)	0.0264 µM (active)	–	16.6 µM (active)	10.5 µM (active)	4.69 µM (active)	20.9 µM (active)	0.0469 µM (active)	3.04 µM (active)	3.85 µM (active)	4.69 µM (active)	3.32 µM (active)
COc1ccc(C=Cc2cc(OC)c(OC)c(OC)c2)cc1O	0.0004 µM (active)	0.001 µM (active)	0.001 µM (active)	0.0137 µM (active)	0.001 µM (active)	inactive	–	–	–	–	inactive	inactive	–	0.001 µM (active)	–	0.001 µM (active)	–	–
